Screening results: PubChem, several laboratories
In the library only some 2.8% were active in any assay of this set; here they are far more common.
Shn3 3UTR inh: Schnurri-3 reporter inhibition in Clone20 osteoblasts; Clone20 osteoblast Shn3 3'UTR firefly luciferase, 24 h; inhibition, % at 12.5 µM; hit rate 0.52% among 360,000; AID 588674;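 active = mean inhibition of at least 75% with every replicate also reaching 75%; inconclusive = mean inhibition at least 75% but some replicate below; inactive = mean inhibition below 75%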;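 note: 0% = median of neutral control wells and 100% = pilot-screen positive control compound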
Peg3 promoter: inhibitors of Peg3 promoter; HeLa PEG-Prom luciferase reporter, luminescence, overnight; inhibition, % at 20 µM; hit rate 1.7% among 360,000; AID 588405;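 active = inhibition of at least 50% at 20 µM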
KKLEB tox: reduces viability of KKLEB cystic fibrosis airway cells; hit rate 0.36% among 360,000; AID 602141; KKLEB CF airway cells viability, ATPlite luminescence, overnight; active compounds read low; cells stimulated with P. aeruginosa culture filtrate; activity change (cytotoxicity), % at 5 µM;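 active = corrected activity change at or below -50% at 5 µM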
TRPM1 prom inh: inhibitors of MITF-driven TRPM1 promoter in melanoma cells; hit rate 0.83% among 330,000; AID 488899; inhibition, % at 12.5 µM; SK-MEL-5 TRPM1 promoter luciferase, 24 h;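 active = mean inhibition across replicates of 60% or more, whatever share of single replicates reaches that level; inconclusive = some that reach 60%, reason not given; inactive = mean inhibition across replicates below 60%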
HIF-2a block: blocks HIF-2a reporter activity; inhibition, % at 18.8 µM; 786-0 RCC cells HIF-2a reporter, luciferase luminescence, overnight; AID 624352; hit rate 0.72% among 360,000;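 active = inhibition of the luminescence signal of 40% or more relative to plate controls, in a single-dose primary screen at 18.75 µM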
CF NFkB inh: blocks PAF-induced NF-kB reporter in cystic fibrosis cells | KKLEB NF-kB-GFP reporter, GFP fluorescence overnight | inhibition, % at 5 µM | hit rate 0.86% among 360,000 | AID 588850;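 active = at least 50% inhibition at 5 µM, scaled per plate between neutral and stimulator controls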;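 note: PAF is a Pseudomonas aeruginosa culture filtrate used as stimulus; plate controls were PAF-stimulated DMSO wells for no effect and unstimulated DMSO wells for full effect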
Starred values were filed as active, the others as inactive; ? = inconclusive; / = no result shown.

SMILES	Shn3 3UTR inh	Peg3 promoter	KKLEB tox	TRPM1 prom inh	HIF-2a block	CF NFkB inh
CC1=CC2=NC(=O)/C(=C\c3cc(C)n(-c4ccc(F)cc4)c3C)C(=N)N2O1	-13	11	2	-1	10	-18
O=C(N/N=C/c1cc(Br)ccc1O)C(=O)Nc1ccccc1OC(F)(F)C(F)F	85*	57*	-12	66*	3	3
CC1(C)C2C/C(=N\O)C(C)(/[N+]([O-])=C/c3cccc([N+](=O)[O-])c3)CC21 (stereo not given)	36	13	10	-6	-5	12
CN(C)c1ccc(/C=C/c2c([N+](=O)[O-])c(=O)n(C)c(=O)n2C)cc1	-23	3	11	7	-31	-13
CCN(CC)c1ccc2cc(-c3nc4ccccc4[nH]3)c(=O)oc2c1	49	70*	-90*	79*	-148	-163
CCc1ccc(C2C(C#N)=C(N)Oc3cc(N)ccc32)cc1 (stereo not given)	-10	50*	3	-5	13	8
O=C(C[n+]1ccc(/C=C/c2ccccc2)cc1)c1ccc2c(c1)OCCO2	/	24	4	11	27	-2
Cc1cc(Sc2nc(N)ncc2[N+](=O)[O-])ncn1	59	79*	-2	24	3	38
O=C1C(C2=NC(c3ccccn3)C3C(=O)N(c4ccc(OC(F)(F)F)cc4)C(=O)C23)=C(O)c2ccccc21 (stereo not given)	77	43	-20	75*	13	17
O=C(O)CSc1cc(NS(=O)(=O)c2ccc(Br)cc2)c2ccccc2c1O	-5	45	-31	48	5	91*
COc1cc(NC(=O)COc2ccccc2[N+](=O)[O-])ccc1NC(=O)c1cccs1	50	57*	-9	74*	-170	30
CCOc1ccc(S(=O)(=O)N2CCC(C(=O)N3CCN(c4ccccc4)CC3)CC2)cc1	16	21	1	13	2	1
Cc1cc(C)c2c(=O)n3c(nc2c1)C(Cc1ccc(O)cc1)NC(=O)c1cc2ccccc2cc1-3 (stereo not given)	54	67*	-2	/	-10	5
O=C(Nc1ccc(N2CCN(C(=O)c3ccccc3)CC2)c(Cl)c1)c1ccc(Br)o1	56	50*	14	10	-2	-1
CN(C)CCCN(C(=O)c1ccc(S(=O)(=O)N2CCc3ccccc32)cc1)c1nc2ccc(F)cc2s1	-6	11	0	29	0	15
CCCn1nc(C(=O)NNC(=O)CSC(C)C(=O)Nc2cc(C)on2)c2ccccc2c1=O (stereo not given)	9	10	0	5	4	1
Cc1cc(C)c(NC(=O)c2cccc3c2C(=O)N(C2CCCCC2)C3)c(C)c1	44	56*	1	13	15	6
COc1cc(OC)c2c(-c3ccccc3)cc(=O)oc2c1C(CCN1CCCC(C)C1)c1ccc2c(c1)OCO2 (stereo not given)	-13	35	-4	6	13	8
O=C(/C=C/c1ccc(O)cc1)c1ccc(NC2=C(N3CCCCC3)C(=O)c3ccccc3C2=O)cc1	-15	-46	-15	26	-62	55*
CCOC(=O)Nc1ccc2c(COC(=O)CNS(=O)(=O)c3cccc(Br)c3)cc(=O)oc2c1	-7	-30	-7	-27	-25	0
S=C(NCCCCN(Cc1ccc(Cl)cc1)c1ccc(Br)cn1)NCCCc1cnc[nH]1	83	96*	-16	/	-14	14
O=C(O)CCC(=O)c1ccc2c(c1)OCCO2	-9	-27	6	-21	-26	-2
N=c1c2c(-c3ccccc3)c(-c3ccccc3)n(Cc3ccco3)c2ncn1CCO	4	93*	-17	43	37	9
COc1cccc(NC(=O)C2(C)CCN2Cc2cccc(OC)c2F)c1 (stereo not given)	17	7	7	/	6	8
Nc1cc(=O)nc(SCC(=O)Nc2ccccc2Cl)n1-c1ccccc1	-3	-1	8	-28	4	-4
SMILES	Shn3 3UTR inh	Peg3 promoter	KKLEB tox	TRPM1 prom inh	HIF-2a block	CF NFkB inh
O=C1C(N2CCOCC2)=C(n2nnc3ccccc32)C(=O)c2ccccc21	24	98*	-22	98*	27	86*
Cc1cccc(N2CCN(C(=O)c3ccc4nc(-c5ccco5)c(-c5ccco5)nc4c3)CC2C)c1 (stereo not given)	14	63*	15	21	15	6
Cn1cnc([N+](=O)[O-])c1S(=O)(=O)Oc1ccccc1	95*	103*	4	37	25	42
O=C(Nc1ccc(Cl)c(Cl)c1)Nc1nnc(CSc2ccccc2)s1	58	42	-56*	30	5	73*
O=C1c2cccc3cccc(c23)C(=O)N1CCN1CCN(CC(O)COc2ccc3ccccc3c2)CC1 (stereo not given)	27	79*	-15	-7	-14	-17
COc1cc(CN2CCc3ccccc3C2)ccc1O	95*	49	-8	29	-48	19
CC(C)(C)CC(C)(C)NC(=O)/C=C/C(=O)O	0	-7	-4	-2	11	8
Cc1cc(C2=NNC(=NC3CCCCC3)SC2)c(C)n1-c1c(C)n(C)n(-c2ccccc2)c1=O	-13	1	7	0	7	-15
COc1ccc(C(=O)/C(C#N)=N/Nc2cccc([N+](=O)[O-])c2)cc1	9	29	-47	12	-67	54*
O=C(C#Cc1ccccc1)Nc1cccc(F)c1	-106	-31	-57*	32	-131	58*
CCC(=O)NC1=C(NC(C)c2ccccc2)C(=O)c2ccccc2C1=O (stereo not given)	10	-6	9	30	-5	12
CCOC(=O)C1=C(c2ccccc2)NC(N)=NC1c1ccc(OCc2ccc(C(=O)OC)cc2)cc1 (stereo not given)	9	104*	-34	11	-3	24
Cc1ccc(N(CC(=O)NC(C)C)C(=O)CCC(=O)Nc2nccs2)c(C)c1	-7	16	-1	-1	18	-4
O=C(N/N=C/c1cc([N+](=O)[O-])ccc1O)c1cc(-c2ccccc2)nc2ccccc12	88*	47	-7	48	7	21
CCOC(=O)c1c(-c2ccccc2Cl)csc1NC(=O)c1cc(S(=O)(=O)N2CCOCC2)ccc1C	37	13	2	19	9	7
COC(=O)COc1ccc(S(=O)(=O)N2CCOCC2)cc1C	-46	9	8	11	18	-5
O=C1/C(=N\S(=O)(=O)c2cccs2)C([n+]2ccc(CCCc3ccccc3)cc2)=C([O-])c2ccccc21	/	15	-4	/	7	2
CC(OC(=O)CNC(=O)c1ccc2ccccc2c1)C(=O)N(C)C1CCCCC1 (stereo not given)	-7	-11	-14	5	-4	-3
COc1ccc([C@@H]2[C@@H]3C(=O)N(C(C)(C)C)C(=O)[C@@H]3[C@]3(Cc4ccccc4)C(=O)N(c4ccc(Br)cc4)C(=O)N23)cc1	23	11	-83*	-7	-12	71*
Cc1nc2nc(-c3ccc(F)cc3)cn2nc1C	-20	-88	7	-15	-56	-14
